Drawing on PubChem BioAssay (NCI), this text covers growth inhibition for eight compounds.

The panel holds about 79,000 compounds, 15% with a hit somewhere; the sample as a whole holds those more often. A number with no mark means an inactive call. Calls of active or inactive are those of the source. Rule as the data show it: active = growth inhibition above about 70%; inactive = the rest.

The assay is described as follows: NCI Yeast Anticancer Drug Screen. Data for the rad50EPP+ strain (AID 151).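 Also: 0% = growth of vehicle-treated control cultures.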 Particulars: S. cerevisiae rad50 mutant strain, stronger effect = higher value. The procedure:
Growth inhibition of yeast strains with defined genetic alterations is measured as a screen for potential anti-cancer activity. Selected strains with alterations in DNA damage repair or cell cycle control were exposed to compounds and growth inhibition was measured relative to vehicle treated controls. The strain used in this assay is rad50EPP+

Take `COCCCN(Cc1cc(OC)c(OC)c(OC)c1)C(=S)Nc1cccc(Cl)c1`: the growth inhibition was -12% (at 1.2 µM); -21% (at 3.7 µM); -28% (at 11.0 µM); -6% (at 33.0 µM); -9% (at 100.0 µM).
As to `CCCCCCCCCCCc1nc(N)n[nH]1`, the growth inhibition reads like this: (at 1.2 µM) -1%; (at 3.7 µM) 7%; (at 11.0 µM) 16%; (at 33.0 µM) 55%; (at 100.0 µM) 70% (active).
`Cc1ccc(Nc2c3c(c(C#N)c4nc5ccccc5n24)CCCC3)cc1`: the growth inhibition is 14% (at 1.2 µM); 23% (at 3.7 µM); 27% (at 11.0 µM); 38% (at 33.0 µM); 31% (at 100.0 µM).
Consider `CCOc1ccc(C(=O)CCC(=O)O)c(C)c1`, for which the growth inhibition runs as follows: (at 1.2 µM) -2%; (at 3.7 µM) -2%; (at 11.0 µM) 0%; (at 33.0 µM) -3%; (at 100.0 µM) 3%.
As for `Nc1ccc(CCl)cc1Cc1c(O)ccc2ccccc12`, the growth inhibition is, setting by setting: (at 1.2 µM) 8%; (at 3.7 µM) 15%; (at 11.0 µM) 40%; (at 33.0 µM) 61%; (at 100.0 µM) 74% (active).
For the compound `CCc1[nH]nc(C(N)=O)c1N=NN(C)C`, the growth inhibition was 0% (at 1.2 µM); 12% (at 3.7 µM); 27% (at 11.0 µM); 69% (at 33.0 µM); 95% (active) (at 100.0 µM).
For `CC(C)(C)[OH+][O-].[O-]c1ccc(Cl)cc1C=Nc1ccc(Cl)cc1[O-].[O]=[V]`, the growth inhibition by setting is: (at 1.2 µM) 0%; (at 3.7 µM) 10%; (at 11.0 µM) 26%; (at 33.0 µM) 43%; (at 100.0 µM) 60%.
Regarding `CCC(=O)Oc1ccc(/C=N/NC(N)=S)nc1`, the growth inhibition is 0% (at 1.2 µM); -5% (at 3.7 µM); -9% (at 11.0 µM); -11% (at 33.0 µM); -12% (at 100.0 µM).
